In PubChem BioAssay (NCI):
About 79,000 compounds went through this panel and 15% of them were active in at least one assay; those are over-represented in the sample as a whole. Activity calls are given as the source filed them. Rule as the data show it: active = growth inhibition above about 70%; inactive = the rest.

Test: NCI Yeast Anticancer Drug Screen. Data for the rad50 strain (AID 155);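 also: 0% = growth of vehicle-only cultures of the same strain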
Conditions: S. cerevisiae rad50 strain growth inhibition; at 50.0 µM (retest, dose inferred, filed as 5.0); active compounds read high
How it was run: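 Inhibition values express reduced yeast growth in compound-treated cultures relative to vehicle-treated controls.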
With `CCC/C(Cl)=N\OC(=O)Nc1cccc(C(F)(F)F)c1` the growth inhibition was 99% (active).
With `[O-][n+]1c2ccc(O)cc2nc2ccc(Cl)cc21` the growth inhibition was 17% (inactive).
For `Clc1ccccc1C1OC1c1ccccc1Cl` (stereo not drawn), the growth inhibition was 100% (active).
In the case of `c1ccc2c(c1)c1ncccc1c1nccnc21`, the growth inhibition is reported as 53% (inactive).
With `CC(=O)Nc1ccc2c(c1)C(=Nc1ccc(C(=O)O)cc1)c1ccccc1-2` the growth inhibition was 52% (inactive).
In the case of `COc1ccc(OC)c2cc3ccccc3cc12`, the growth inhibition is reported as 81% (active).
In the case of `COc1cc(C2c3cc4c(cc3OC(NNc3ccccc3)C2C)OCO4)cc(OC)c1OC` (stereo not drawn), the growth inhibition is reported as 96% (active).
In the case of `O=C1c2cc([N+](=O)[O-])ccc2-c2cccc(F)c21`, the growth inhibition is reported as 60% (inactive).
For `CCCCCCCCCCCC(=O)N(C)C`, the growth inhibition was 92% (active).
With `CCCCCCCCCCCC1=C(O)C(=O)C=C(O)C1=O` the growth inhibition was 79% (active).
In the case of `Cc1ccc(CSC(N)=Nc2ccccc2)cc1C`, the growth inhibition is reported as 40% (inactive).
In the case of `CCCCCCCCCCC1CCC(=O)O1` (stereo not drawn), the growth inhibition is reported as 50% (inactive).
With `O=[N+]([O-])c1cc(CCl)ccc1CCl` the growth inhibition was 98% (active).
With `Nc1ccc2c(c1)C(=O)c1cccc(N)c1C2=O` the growth inhibition was 93% (active).
For `CCCCCCCCCCNC(=O)OCC`, the growth inhibition was 22% (inactive).
For `CC1=C(C)Cc2c(O)ccc(O)c2C1`, the growth inhibition was 99% (active).
With `COc1ccc2c(c1)C(=O)c1ccccc1C2` the growth inhibition was 30% (inactive).
With `CCC(=O)OCCn1c2nc(=O)[nH]c(=O)c-2nc2cc(C)c(C)cc21` the growth inhibition was 10% (inactive).
In the case of `O=C(OCCN1CCCCCC1)C(c1ccsc1)C1CCCCC1` (stereo not drawn), the growth inhibition is reported as 39% (inactive).
With `Oc1c(Br)cc(Br)cc1C1CCCCC1` the growth inhibition was 99% (active).
With `CC1(C)[C@@H]2CC[C@]1(C)[C@H](OC(=O)CSC#N)C2` the growth inhibition was 98% (active).
In the case of `S=C(N/N=C(/c1ccccc1)c1ccccn1)N1CCCCCC1`, the growth inhibition is reported as 96% (active).
In the case of `Cc1ccc2[nH]c3c(C)c4cc[n+](C)cc4c(C)c3c2c1`, the growth inhibition is reported as 91% (active).
For `CNC(=O)OCc1c(COC(=O)NC)c(-c2ccc(-c3ccccc3)cc2)n(C)c1C`, the growth inhibition was 85% (active).
In the case of `COc1ccccc1/C=C1\Sc2scc(-c3cccc([N+](=O)[O-])c3)[n+]2C1=O`, the growth inhibition is reported as 96% (active).
For `O=[N+]([O-])c1ccc2c(c1)C(N1CCN(CCO)CC1)Cc1ccc(F)cc1S2` (stereo not drawn), the growth inhibition was 71% (active).
In the case of `Cc1ccc(CCC2=CCCc3c2ccc2ccccc32)cc1`, the growth inhibition is reported as -25% (inactive).
For `O=[N+]([O-])c1cccc2nccc(NCCCO)c12`, the growth inhibition was 79% (active).
In the case of `Cc1ccc(-n2cc(-c3ccc(Cl)cc3)c(C#N)c2N)cc1`, the growth inhibition is reported as 69% (inactive).
In the case of `Cc1ccc(S/N=C\c2ccccc2O)cc1`, the growth inhibition is reported as 79% (active).
In the case of `O=C(O)C1OC1(c1cccc(Cl)c1)c1ccccc1Cl` (stereo not drawn), the growth inhibition is reported as 59% (inactive).
In the case of `NC(=S)N/N=C\c1nccc2ccccc12`, the growth inhibition is reported as 96% (active).
In the case of `Clc1cccc(C(Nc2nncs2)Nc2nncs2)c1Cl`, the growth inhibition is reported as 37% (inactive).
With `O=C(OCC=C1CCCC1)c1cc([N+](=O)[O-])cc([N+](=O)[O-])c1` the growth inhibition was 57% (inactive).
In the case of `O=C(Nc1ccccc1)C(=O)C(C(=O)c1ccccc1)C(c1ccccc1)c1ccccc1` (stereo not drawn), the growth inhibition is reported as 86% (active).
For `N#CN1C2CCC1CC(=O)C2`, the growth inhibition was 99% (active).
With `COc1ccccc1C(=O)OCC1CCCN2CCCCC12` (stereo not drawn) the growth inhibition was 99% (active).
In the case of `CCNc1nnc(CSc2nc(-c3ccccc3)c(-c3ccccc3)[nH]2)s1`, the growth inhibition is reported as 94% (active).
With `O=C1c2ccccc2-c2n[nH]c3cccc1c23` the growth inhibition was 99% (active).

Same assay, conditions: S. cerevisiae rad50 strain growth inhibition; at 50.0 µM; active compounds read high
With `CCC/C(Cl)=N\OC(=O)Nc1cccc(C(F)(F)F)c1` the growth inhibition was 87.1% (active).
For `[O-][n+]1c2ccc(O)cc2nc2ccc(Cl)cc21`, the growth inhibition was 81.9% (active).
In the case of `Clc1ccccc1C1OC1c1ccccc1Cl` (stereo not drawn), the growth inhibition is reported as 38.6% (inactive).
In the case of `c1ccc2c(c1)c1ncccc1c1nccnc21`, the growth inhibition is reported as 76.8% (active).
For `CC(=O)Nc1ccc2c(c1)C(=Nc1ccc(C(=O)O)cc1)c1ccccc1-2`, the growth inhibition was 91% (active).
With `COc1ccc(OC)c2cc3ccccc3cc12` the growth inhibition was 74.3% (active).
With `COc1cc(C2c3cc4c(cc3OC(NNc3ccccc3)C2C)OCO4)cc(OC)c1OC` (stereo not drawn) the growth inhibition was 12.3% (inactive).
With `O=C1c2cc([N+](=O)[O-])ccc2-c2cccc(F)c21` the growth inhibition was 91.9% (active).
For `CCCCCCCCCCCC(=O)N(C)C`, the growth inhibition was 90.5% (active).
For `CCCCCCCCCCCC1=C(O)C(=O)C=C(O)C1=O`, the growth inhibition was 46.5% (inactive).
In the case of `Cc1ccc(CSC(N)=Nc2ccccc2)cc1C`, the growth inhibition is reported as 61.5% (inactive).
For `CCCCCCCCCCC1CCC(=O)O1` (stereo not drawn), the growth inhibition was 97.2% (active).
With `O=[N+]([O-])c1cc(CCl)ccc1CCl` the growth inhibition was 99.1% (active).
For `Nc1ccc2c(c1)C(=O)c1cccc(N)c1C2=O`, the growth inhibition was 89.8% (active).
In the case of `CCCCCCCCCCNC(=O)OCC`, the growth inhibition is reported as 84.5% (active).
In the case of `CC1=C(C)Cc2c(O)ccc(O)c2C1`, the growth inhibition is reported as 94.5% (active).
With `COc1ccc2c(c1)C(=O)c1ccccc1C2` the growth inhibition was 7% (inactive).
For `CCC(=O)OCCn1c2nc(=O)[nH]c(=O)c-2nc2cc(C)c(C)cc21`, the growth inhibition was 33.3% (inactive).
For `O=C(OCCN1CCCCCC1)C(c1ccsc1)C1CCCCC1` (stereo not drawn), the growth inhibition was 81.9% (active).
For `Oc1c(Br)cc(Br)cc1C1CCCCC1`, the growth inhibition was 89.2% (active).
In the case of `CC1(C)[C@@H]2CC[C@]1(C)[C@H](OC(=O)CSC#N)C2`, the growth inhibition is reported as 99% (active).
In the case of `S=C(N/N=C(/c1ccccc1)c1ccccn1)N1CCCCCC1`, the growth inhibition is reported as 76.7% (active).
With `Cc1ccc2[nH]c3c(C)c4cc[n+](C)cc4c(C)c3c2c1` the growth inhibition was 85.6% (active).
For `CNC(=O)OCc1c(COC(=O)NC)c(-c2ccc(-c3ccccc3)cc2)n(C)c1C`, the growth inhibition was 64% (inactive).
In the case of `COc1ccccc1/C=C1\Sc2scc(-c3cccc([N+](=O)[O-])c3)[n+]2C1=O`, the growth inhibition is reported as 85.7% (active).
In the case of `O=[N+]([O-])c1ccc2c(c1)C(N1CCN(CCO)CC1)Cc1ccc(F)cc1S2` (stereo not drawn), the growth inhibition is reported as 44.2% (inactive).
With `Cc1ccc(CCC2=CCCc3c2ccc2ccccc32)cc1` the growth inhibition was 11.1% (inactive).
For `O=[N+]([O-])c1cccc2nccc(NCCCO)c12`, the growth inhibition was 46.3% (inactive).
In the case of `Cc1ccc(-n2cc(-c3ccc(Cl)cc3)c(C#N)c2N)cc1`, the growth inhibition is reported as 63.3% (inactive).
In the case of `Cc1ccc(S/N=C\c2ccccc2O)cc1`, the growth inhibition is reported as 89.6% (active).
With `O=C(O)C1OC1(c1cccc(Cl)c1)c1ccccc1Cl` (stereo not drawn) the growth inhibition was 90.1% (active).
For `NC(=S)N/N=C\c1nccc2ccccc12`, the growth inhibition was 99% (active).
In the case of `Clc1cccc(C(Nc2nncs2)Nc2nncs2)c1Cl`, the growth inhibition is reported as 51.1% (inactive).
For `O=C(OCC=C1CCCC1)c1cc([N+](=O)[O-])cc([N+](=O)[O-])c1`, the growth inhibition was 4.3% (inactive).
In the case of `O=C(Nc1ccccc1)C(=O)C(C(=O)c1ccccc1)C(c1ccccc1)c1ccccc1` (stereo not drawn), the growth inhibition is reported as 82.5% (active).
With `N#CN1C2CCC1CC(=O)C2` the growth inhibition was 66% (inactive).
With `COc1ccccc1C(=O)OCC1CCCN2CCCCC12` (stereo not drawn) the growth inhibition was 90.7% (active).
In the case of `CCNc1nnc(CSc2nc(-c3ccccc3)c(-c3ccccc3)[nH]2)s1`, the growth inhibition is reported as 79.3% (active).
In the case of `O=C1c2ccccc2-c2n[nH]c3cccc1c23`, the growth inhibition is reported as 69.2% (inactive).
